Screening data (PubChem)
AmpC detergent = qHTS Inhibitors of AmpC Beta-Lactamase (assay with detergent). P00811. AmpC hydrolysis of nitrocefin, absorbance 480 nm, 0.01% Triton. Potency, µM (doses to about 114 µM), most hits filed as inhibitors. hit rate 0.041% among 370,000; also: nearly all actives have a fitted effect of over 25% in size
Target sequence (P00811 whole entry, looked up): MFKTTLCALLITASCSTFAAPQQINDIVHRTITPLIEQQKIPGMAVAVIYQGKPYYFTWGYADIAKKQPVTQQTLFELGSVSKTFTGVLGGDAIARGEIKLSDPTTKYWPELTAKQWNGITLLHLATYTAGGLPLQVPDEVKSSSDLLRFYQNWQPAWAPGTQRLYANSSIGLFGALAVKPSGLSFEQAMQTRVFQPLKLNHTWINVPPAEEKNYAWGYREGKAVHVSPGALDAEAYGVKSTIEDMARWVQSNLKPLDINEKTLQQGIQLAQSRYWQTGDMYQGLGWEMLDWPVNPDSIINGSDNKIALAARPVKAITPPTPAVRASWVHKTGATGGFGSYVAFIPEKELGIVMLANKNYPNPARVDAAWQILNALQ
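20 mM phosphate pH 7.0 + 0.01% (detergent screen) or 0.0001% Triton X-100; 5.3 nM AmpC reagent; cpd preinc 15 min RT; nitrocefin (800 uM stock) to start; A480 q20 s × 4 min; Activity was normalised to no-enzyme and no-compound control wells.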
FMDV inh = High Throughput Screening for Foot and Mouth Disease Virus Antivirals; FMDV antiviral cell-based qHTS; Potency, µM (top dose mostly 57.9 µM), hits mostly inhibitors; hit rate 1.2% among 410,000; calls by dose curve; tested in HEK293T cells; also: read-out not given here; nearly all actives have a fitted effect of over 45% in size
AmpC inh no detg = qHTS Inhibitors of AmpC Beta-Lactamase (assay without detergent). hit rate 0.52% among 330,000. AmpC nitrocefin hydrolysis, absorbance 480 nm, 0.0001% Triton. Potency, µM (top dose mostly 57.1 µM), hits mostly inhibitors; also: nearly all actives have a fitted effect of over 20% in size
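AmpC (5.3 nM in the dispensed reagent) in 20 mM phosphate pH 7.0 with 0.01% (detergent screen) or 0.0001% Triton X-100 was preincubated with compounds for 15 min at room temperature. Nitrocefin was then added from an 800 uM solution, and hydrolysis was followed at 480 nm.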
HCMV antiviral = qHTS Assay for inhibitors of the human cytomegalovirus (HCMV); HFF cells, HCMV-luciferase reporter, 72 h; stronger effect = lower value; activity change, negative = inhibition, % at 57.5 µM; hit rate 4.5% among 410,000; in the data active = activity change below about -60%; inconclusive = no clear call, values can overlap the other calls; inactive = above about -39%
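After 16 h attachment at 37C, HFF cells received test compound and HCMV-luciferase (1 PFU/cell); reporter luminescence read 72 h later, data normalized against buffer-only and known inhibitor Salinomycin.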
HCV inh = qHTS Assay for Inhibitors of Hepatitis C Virus (HCV). Huh7.5.1 HCVcc-Cre infection, luciferase reporter, 44 h. Potency, µM (doses to about 41.8 µM), most hits filed as inhibitors. hit rate 3.4% among 340,000
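HCVcc-Cre virus at an moi near 0.5 was added right after compound to cells cultured 4 h from seeding (1,000 cells/well). Luciferase activity was determined 44 h later, 15 min after substrate addition at RT.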
Of the large screens only hits and unclear results are named; the others gave an inactive call; ! = not confirmed by another sample. Rows were chosen to be rich in hits. Some 7.3% of all compounds tested hit in one or more screens of this group. Unless noted, calls follow the shape of the dose curve; as a rule, active = well fitted curve in the direction sought with a large enough effect; inconclusive = small, poorly fitted or top-dose-only effect, or another doubt; inactive = no such curve, though single readings can be large; an effect the other way counts as inactive or inconclusive.

Cc1ccc(NC(=O)c2ccc(CNS(=O)(=O)c3ccc4c(c3)C(C)(C)C(=O)N4C)cc2)cc1C	FMDV inh 35µM (no result: AmpC inh no detg, HCV inh)
CCCCCC(=O)N/N=C(\C)c1ccccn1	HCMV antiviral -98.9, HCV inh inconclusive
COc1ccc(Br)cc1C(=O)Nc1ccc(-c2nc3ncccc3o2)cc1C	none (no result: AmpC inh no detg, HCV inh)
CC(=O)Nc1ccc(S(=O)(=O)Oc2cccc(N3C(=O)C4CCCCC4C3=O)c2)cc1 (stereo not drawn)	FMDV inh 18µM
CCN1C(=O)/C(=C\c2nc3ccccc3c(=O)n2-c2ccccc2)c2ccccc21	FMDV inh 14µM, HCMV antiviral -99
CC(=O)Nc1cccc(C(=O)/C=C/c2ccc(C)cc2)c1	FMDV inh inconclusive, HCV inh 13µM
N#Cc1cc(C#N)c(SCC(=O)N2CC(=O)Nc3ccccc32)nc1N	HCV inh inconclusive
COc1cc(NC(=O)C2CCN(c3nnc(C)c4c(C)n(-c5ccccc5)nc34)CC2)cc(OC)c1	none (no result: AmpC inh no detg, HCV inh)
COc1ccc(NC(=O)C(=O)NCCCn2ccnc2)cc1	HCMV antiviral -60
CCCc1c(C)nc2ccccc2c1SCCC#N	HCMV antiviral -85.4, HCV inh inconclusive
CN(C)c1ncnc2c1ncn2[C@H]1CN(Cc2ccc(Cl)cc2)C[C@@H](CO)O1	none (no result: AmpC detergent, AmpC inh no detg, HCV inh)
O=C(Nc1ccc(N2CCCC2)cc1)c1cccc(Cl)c1Cl	HCMV antiviral -80.3, HCV inh inconclusive
Cc1nc(N2CCN(C(=O)c3ccco3)CC2)c(C#N)c2c1CCCC2	HCV inh inconclusive
COc1ccc(-c2noc(CSc3nnc(CCc4ccccc4)n3-c3ccccc3)n2)cc1OC	HCV inh 11.2µM (no result: FMDV inh)
COc1ccc(C(OC(=O)c2ccco2)C(=O)NC2CCCC2)cc1 (stereo not drawn)	none
CCC(=O)NC(c1cc(Cl)c2cccnc2c1O)C1CC1 (stereo not drawn)	FMDV inh inconclusive, HCMV antiviral -95 (no result: HCV inh)
CSc1ccc(-c2ccc(C(=O)NCC3CCCO3)c(N3CCC(O)CC3)n2)cc1 (stereo not drawn)	none (no result: AmpC detergent, AmpC inh no detg, HCMV antiviral, HCV inh)
CCn1c(CCl)nc2cc(S(=O)(=O)N3CCOCC3)ccc21	FMDV inh 28µM, HCV inh inconclusive (no result: AmpC detergent)
CCCCN1C(=O)C(O)(CC(=O)c2ccc(C(C)(C)C)cc2)c2ccccc21 (stereo not drawn)	HCMV antiviral inconclusive (no result: AmpC inh no detg, HCV inh)
Fc1ccc(Nc2nc(NCc3cccs3)nc3ccsc23)cc1	none (no result: AmpC detergent, AmpC inh no detg, HCV inh)
CC(C)(C)NC(=O)c1csc(C(O)c2ccc(C(C)(C)C)cc2)n1 (stereo not drawn)	HCMV antiviral -96 (no result: AmpC detergent, FMDV inh, AmpC inh no detg, HCV inh)
COc1cccc(C(=O)NCC2Cc3c(F)ccc(-c4ncccn4)c3O2)c1OC (stereo not drawn)	none (no result: AmpC detergent, AmpC inh no detg, HCMV antiviral, HCV inh)
Cc1cc(C(=O)N/N=C/c2ccc[nH]2)n[nH]1	HCMV antiviral inconclusive, HCV inh 1.41µM
NC(=S)N/N=C/c1ccc(/C=N/NC(N)=S)cc1	none
CCOC(=O)C(=CNc1nc(-c2ccc3ccccc3c2)cs1)C(=O)OCC	HCV inh inconclusive
COc1ccc(-c2[nH]ncc2-c2ccc3c(c2)OCCO3)c(O)c1	FMDV inh inconclusive, HCMV antiviral -82, HCV inh inconclusive (no result: AmpC inh no detg)
CCOc1ccc(NC(=O)Nc2cc(OCC(F)(F)F)cc(OCC(F)(F)F)c2)cc1	HCV inh inconclusive
COc1ccc(CCNc2cc(C)nc3c(-c4ccccc4OC)cnn23)cc1OC	HCV inh 12.6µM (no result: HCMV antiviral)
CN(C)CCN1C(=O)c2cccc3cc([N+](=O)[O-])cc(c23)C1=O	HCMV antiviral -98, HCV inh inconclusive (no result: AmpC detergent, AmpC inh no detg)
COc1ccc(-c2cccc(-c3cc(=O)oc4cc(OC)cc(OC)c34)c2)cc1	HCMV antiviral -73.2, HCV inh inconclusive (no result: AmpC detergent)
CCc1ccccc1NC(=O)Nc1ccc2c(c1)N(CC)C(=O)c1ccccc1S2	HCMV antiviral -84 (no result: AmpC inh no detg, HCV inh)
Clc1ccc(COC(Cn2ccnc2)c2ccc(Cl)cc2Cl)c(Cl)c1 (stereo not drawn)	FMDV inh inconclusive, HCMV antiviral -61!, HCV inh inconclusive
Nc1ncnc2c1ccn2[C@@H]1O[C@H](CO)[C@@H](O)[C@H]1O	FMDV inh inconclusive, HCMV antiviral -106.3, HCV inh 35.5µM (no result: AmpC detergent, AmpC inh no detg)
Oc1ccc(N=Nc2n[nH]c(-c3ccc(Br)cc3)n2)cc1	HCMV antiviral -88
Cc1cc(C)c(NC(=O)c2ccc(CN3CCc4ccccc4C3)cc2)c(C)c1	FMDV inh inconclusive, HCV inh 8.9µM
CSc1ccc(Cn2c(C)c(C(=O)NCc3ccc4c(c3)OCCO4)sc2=O)cc1	FMDV inh inconclusive, HCMV antiviral -74 (no result: AmpC detergent, AmpC inh no detg, HCV inh)
COC(=O)c1sc(N2C(=O)c3oc4ccc(C)cc4c(=O)c3C2c2ccc(OC)cc2)nc1C (stereo not drawn)	none (no result: AmpC inh no detg, HCV inh)
CCCc1cc(-c2[nH]ncc2-c2ccc3c(c2)OCCCO3)c(O)cc1OC	HCV inh inconclusive (no result: FMDV inh)
Cn1cc(CN2CCC(C(=O)Nc3cccc(-c4cccc(F)c4)c3)CC2)cn1	HCV inh 10µM
CCCCC(=O)OC1=C(C(C)=O)N(Cc2ccccc2)S(=O)(=O)c2ccccc21	none (no result: AmpC inh no detg, HCV inh)
O=C(Nc1ccc2c(c1)CCC2)c1ccc(F)c(S(=O)(=O)N2CCOCC2)c1	HCMV antiviral inconclusive, HCV inh 16µM
O=C(O)CC1(C(=O)O)CC2C=CC1C2 (stereo not drawn)	none (no result: AmpC detergent, AmpC inh no detg, HCV inh)
C=CCCC1CN(Cc2ccc(OC)cc2)S(=O)(=O)c2c(cccc2Sc2ccc(OC)c(OC)c2)O1 (stereo not drawn)	none (no result: AmpC detergent, FMDV inh, AmpC inh no detg, HCV inh)
O=C(O)c1cc([N+](=O)[O-])c(Sc2nc3ccccc3[nH]2)c([N+](=O)[O-])c1	AmpC detergent inconclusive
O=C(Oc1c(CN2CCOCC2)cc(Cl)c2cccnc12)c1ccccc1F	HCMV antiviral -84.9, HCV inh inconclusive
CCCOc1ccc(Cc2c(Cl)nc(SC)nc2N(C)C)cc1	FMDV inh inconclusive, HCMV antiviral -67, HCV inh inconclusive
COc1ccccc1CN1CC(C(=O)N2CCCCCCC2)CCC1=O (stereo not drawn)	none
COc1ccc(N(CCCN2C(=O)c3cccc4cccc(c34)C2=O)C(=O)c2cccc(OC)c2)cc1	HCV inh 11µM
Cc1cc(Cl)c2oc(C(=O)NCCC3CCCCO3)c(C)c2c1 (stereo not drawn)	HCV inh 25.1µM
